Screening results deposited in PubChem BioAssay by National Center for Advancing Translational Sciences (NCATS).
TCR activator – activators of T cell receptors; primary human leukocytes, anti-CD3, IL-2 HTRF, 48 h; Potency, µM (top dose mostly 9.22 µM), for the others: at the top dose activation of IL-2 secretion, most hits filed as activators; 330,000 tested, under 10 active; AID 504894; also: % of control where 0% means no effect
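Compounds are tested in HTS on primary human leukocytes co-incubated with a-CD3 beads for 48 hr. IL-2 output is measured by time-resolved FRET.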
ClpP mod – qHTS Assay for Activators of ClpP | purified B. subtilis ClpP, FRET peptide cleavage, 20 min | Potency, µM (series often up to 57.5 µM), for the others: top-dose activity change, negative = active | 340,000 compounds, 1.9% hits | AID 651965, 2013; active = well fitted falling curve with a large enough effect; inconclusive = small, poorly fitted or top-dose-only effect; inactive = no such curve, though single readings can be large or run the other way; also: potency is read from the fitted curve at half-maximal effect; the source files actives as falling curves though it sought activators and does not explain the sign; nearly all actives have a fitted effect of over 65% in size
Target sequence (P80244 whole entry, looked up): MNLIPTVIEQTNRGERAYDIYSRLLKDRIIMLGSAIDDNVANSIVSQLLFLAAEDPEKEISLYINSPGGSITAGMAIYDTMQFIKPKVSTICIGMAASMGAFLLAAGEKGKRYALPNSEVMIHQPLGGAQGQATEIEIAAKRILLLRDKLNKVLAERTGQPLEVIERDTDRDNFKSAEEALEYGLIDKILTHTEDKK
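FRET quenching reversal measured ClpP activation: 10 microg/mL B. subtilis ClpP at pH 8 with the FRET-FV decapeptide, read at 430 nm after 320 nm excitation. The 20-min minus 0-min signal was scaled between DMSO/no-enzyme wells and ADEP (5.8 microM final).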
Sfp inh – blocks B. subtilis Sfp PPTase activity | Q9F4F7 | Biochemical Sfp PPTase activity, qHTS | Potency, µM, for the others: largest response in the series, negative = inhibition, most hits filed as inhibitors | 310,000 compounds, 3.5% hits | AID 1490;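 also: the enzyme is Sfp with the accession as filed and its product quenches rhodamine fluorescence; potency is read from the fitted curve at half-maximal effect; 0% = enzyme reaction without inhibitor and -100% = no enzyme wells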
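Fluorescence-quenching assay: 15 nM Sfp-PPTase preincubated 15 min at room temperature with compound, then 5 uM rhodamine-CoA and 12.5 uM BHQ-2-labelled YbbR peptide added. Fluorescence (ex 525/em 598 nm) read at start and after 30 min; difference gives rate.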
uPA surface inh – inhibitors of cell surface uPA generation; cell surface uPA generation assay, qHTS; Potency, µM (top dose mostly 38.3 µM), without a hit: at the top dose activity change, negative = inhibition, actives largely listed as inhibitors; 330,000 compounds, 0.31% hits; active = well fitted inhibition curve with a large enough effect; inconclusive = small, poorly fitted or top-dose-only effect; inactive = no such curve, though single readings can be large or run the other way; tested in mouse RAW 264.7 cells; also: potency is read from the fitted curve at half-maximal effect; % is scaled to controls: 0 for no effect and ±100 for the full control effect; nearly all actives have a fitted effect of over 55% in size
* = called active by the depositor; ? = inconclusive; . = not tested or not shown; ! = a repeat was not active; [ ] = another dose, or the depositor's remark. An excerpt weighted towards active compounds, which were near 4.2% of everything screened. Unless noted, calls follow the shape of the dose curve; as a rule, active = well fitted curve in the direction sought with a large enough effect; inconclusive = small, poorly fitted or top-dose-only effect, or another doubt; inactive = no such curve, though single readings can be large; an effect the other way counts as inactive or inconclusive.

SMILES	TCR activator	ClpP mod	Sfp inh	uPA surface inh
CC(=O)c1cccc(NC(=O)C2C3C=CC(C3)C2C(=O)O)c1 (stereo not drawn)	4%	1%	-26%	3%
COC(=O)COc1cc(C)cc2oc(=O)c(CC(=O)OC)c(C)c12	-14%	14µM*	1%	12%
CN(C)c1ccc(C(CNS(=O)(=O)c2ccc(Cl)cc2)N2CCCC2)cc1 (stereo not drawn)	.	-3%	.	.
COC(=O)c1ccc(C2/C(=C(/O)c3ccc(OC)cc3)C(=O)C(=O)N2Cc2ccco2)cc1 (stereo not drawn)	3%	1%	22µM*	4%
CC1=CC(=C2C(=O)c3ccccc3C2=O)C=C(C)N1Cc1ccco1	0%	-1%	45µM*	-12%
COc1ccc(N2CCN(S(=O)(=O)c3ccc(OC)c(-c4noc(C)n4)c3)CC2)cc1	.	-1%	.	.
CCOc1ccc(C(C)=O)cc1N1C(=O)C2C3C=CC(C3=C(C)C)C2C1=O (stereo not drawn)	5%	3%	45µM*	5%
O=[N+]([O-])c1cc([N+](=O)[O-])c2nonc2c1Nc1ccc(O)cc1	.	-1%	?	11µM*
CCc1cc(C(=O)N2CCN(S(=O)(=O)c3cc(C)ccc3C)CC2)sc1C	-1%	-1%	.	1%
COc1ccc(C(=O)CSc2nc3[nH]ncc3c(=O)[nH]2)cc1	-1%	.	5%	3%
CCCC[C@@H]1CCCO[C@@](C(=O)NCC2CC2)(C(F)(F)F)C1	.	.	9%	.
Cc1ccc(C(=O)Nc2sc(C)c(C)c2C(=O)c2ccccc2)cc1	2%[46.1 µM]	-2%	20µM*	1%
CCOc1cc(/C=C2/SC(=S)N(CC(=O)O)C2=O)ccc1OC(=O)c1cccs1	-10%	-3%	4.5µM*	-10%
O=C1CC(C(=O)Nc2ccc(O)c(C(=O)O)c2)C(c2ccccc2)O1 (stereo not drawn)	0%	25µM*	14%	-3%
CC(C)(C)C(=O)Nc1sc2c(c1-c1nc3ccccc3[nH]1)CCCC2	-2%	22µM*	9%	.
COCCNC(=O)c1cnc2sc(N3CCCCC3)nn2c1=O	.	4%	.	.
Fc1ccc(Nc2c(-c3ccco3)nc3ccccn23)cc1	2%[46.1 µM]	28µM*!	?	2%
Cc1cccc(Nc2nnc(SCC3CCCCO3)s2)c1C (stereo not drawn)	-3%[46.1 µM]	10µM*	-7%	5%
CCOC(=O)c1ccc2nc(C(F)(F)F)[nH]c(=O)c2c1	-1%	4µM*	5%	-5%
Cc1nc2nc(NCc3cccc(Cl)c3)[nH]n2c(=O)c1Cc1ccccc1	.	-2%	.	.
O=C1C=C(NCc2ccccc2)c2ccccc2C1=O	2%	-5%	22µM*	-2%
CCCc1cc(=O)[nH]c(SCC(=O)CSc2nc(CCC)cc(=O)[nH]2)n1	0%	0%	56µM*	-2%
CN(C)C(=O)c1ccc(/C=C/c2ccnc3ccccc23)cc1	.	-6%	.	.
O=C1c2oc3ccccc3c(=O)c2C(c2ccc(O)cc2)N1Cc1ccc2c(c1)OCO2 (stereo not drawn)	.	-3%	.	.
COc1ccc(S(=O)(=O)N(C)C[C@@H]2Oc3cc(C#CC4CCCCC4)ccc3S(=O)(=O)N([C@@H](C)CO)C[C@@H]2C)cc1	.	-6%	.	.
SMILES	TCR activator	ClpP mod	Sfp inh	uPA surface inh
COc1ccc(S(=O)(=O)N(Cc2ccccc2)c2ccccc2C(=O)Nc2ccccc2C(=O)NCc2ccco2)cc1	6%[46.1 µM]	22µM*	11%	9%
COc1cccc(-n2c(SCC(N)=O)nc3c([nH]c4ccccc43)c2=O)c1	4%	-4%	20µM*	-6%
CC(=O)c1cccc(NC(=O)C2C3C=CC(C4CC34)C2C(=O)O)c1 (stereo not drawn)	4%	-6%	14µM*	6%
COCCCN1C(=O)C(=O)/C(=C(/O)c2ccc3c(c2)OCCO3)C1c1ccc(C(=O)OC)cc1 (stereo not drawn)	-18%	32µM*	-15%	-3%
C=CCN1C(c2cccc(C(F)(F)F)c2)=CS/C1=C(/C#N)c1nnc(N2CCOCC2)n1-c1ccccc1	-1%	1%	-29%	0%
COc1ccc([C@]23Cc4ccccc4C(O2)c2c(cc(C)n(Cc4ccccc4)c2=O)O3)cc1	.	.	7%	.
O=C(NC(=S)NNC(=O)c1ccc(Cl)cc1Cl)c1cccnc1	4%[46.1 µM]	-3%	45µM*	-3%
C=C1C2c3ccccc3C(CC2(C)O[Si](C)(C)C)N1C(=O)OC (stereo not drawn)	.	.	-1%	.
Cc1ccc(-c2nc3ccccc3[nH]2)s1	-4%	-2%	50µM*	-8%
CCOC(=O)c1[nH]cnc1C(=O)Nc1cccc(N)n1	-4%	14µM*	-17%	1%
COC(=O)c1ccccc1NC1CC(=O)N(c2c(C)cccc2C)C1=O (stereo not drawn)	9%	8.9µM*	28µM*	.
COC(=O)[C@@H](NC(=O)Nc1ccc(S(N)(=O)=O)cc1)C(C)C	5%[46.1 µM]	1%	-9%	2%
CCOC(=O)C1CCN(C(=O)CCNS(=O)(=O)c2ccc(C)cc2)CC1	.	1%	.	-16%
CC(C)CNC(=O)c1c(N)n(/N=C/c2cccnc2)c2nc3ccccc3nc12	.	.	8%	.
CCOC(=O)N1CCN(C(C(=O)NC2CCCC2)C(C)C)CC1 (stereo not drawn)	.	-1%	.	.
O=C1[C@H](Cc2ccccc2)NC/C=C\C[C@H](c2ccc(Cl)cc2)N1Cc1ccc(Cl)cc1	.	-2%	.	.
CCC1(c2ccc(F)cc2)NC(=O)N(CC(=O)Nc2ccc(S(N)(=O)=O)cc2)C1=O (stereo not drawn)	-8%	-1%	17%	-27%
O=C(O)c1cc(-c2ccco2)nn1-c1cccc(Cl)c1	1%	.	20µM*	1%
CC(C)(C)c1nc2sc3c(c2c(=O)o1)CCCC3	-14%	0%	-7%	-4%
CCCCNC(=O)c1ccc2c(c1)NC(=O)C(CS(=O)(=O)Cc1cccc(C)c1)N2 (stereo not drawn)	.	32µM*	.	.
Cc1ccc(OC(=O)COc2ccccc2)c(-n2nc3ccccc3n2)c1	-11%	32µM*	?	-3%
Cc1ccc(C)c(CN2C(=O)c3ccccc3Sc3ccc(C(=O)NC4CCCC4)cc32)c1	.	2%	.	.
O=C(O)CCN1C(=O)c2ccc(NC(=O)c3cccs3)cc2C1=O	1%	32µM*	7%	2%
CCOC(=O)c1ccc(NC(=O)N2CCN(CCc3ccccc3)CC2)cc1	.	-3%	-1%	.
O=C(NCCc1ccc(F)cc1)C(=O)NCC1CCCN1S(=O)(=O)c1cccs1 (stereo not drawn)	-5%	.	.	-5%
SMILES	TCR activator	ClpP mod	Sfp inh	uPA surface inh
CCCOc1ccc(-c2nonc2NC(=O)c2ccco2)cc1OCCC	.	-14%	.	.
O=C(O)CCC(=O)Nc1sc2c(c1C(=O)NC1CCCC1)CCCC2	-5%	-6%	14%	3%
CC(C)(C)OC(=O)[C@H](Cc1ccccc1)NC(=O)c1ncn2c1c(=O)[nH]c1ccc(Br)cc12	.	7.9µM*	.	.
CCC(=O)/C=C1/Sc2ccccc2N1CC	-1%[46.1 µM]	-3%	28µM*	-2%
CN(C)c1ccc(NC(=O)COC(=O)Cn2nnc3ccccc32)cc1	?	25µM*	6%	4%
Cc1cc(C)cc(NS(=O)(=O)c2ccc(NC(=S)NC(=O)c3ccc(Br)o3)cc2)c1	-23%	-3%	?	-10%
CCC(=O)NC(c1cccc([N+](=O)[O-])c1)c1c(OC(C)=O)ccc2ccccc12 (stereo not drawn)	13%[46.1 µM]	28µM*	10%	2%
COC(=O)c1ccc(Cn2cnc3c(sc4nc(N5CCOCC5)c5c(c43)CCCC5)c2=O)o1	1%	28µM*	4%	-4%
COc1ccc2nc(-c3ccccc3)nc(SC)c2c1	-4%	22µM*	.	-19%
